# In ChEMBL document CHEMBL1201862, “PubChem BioAssay data set” (2004):
# About 2,100 (0.53%) of roughly 400,000 compounds were called active. Not shown: some 14% with an inconclusive outcome. How the calls were made is not given here. Shown is part of a subset that was picked to be rich in actives.
# Biological target: Ataxin-2 (Homo sapiens) (UniProt Q99700)
# Experiment: qHTS for Inhibitors of ATXN expression.
# Type: functional
# Chain of Ataxin-2 (Homo sapiens) (Q99700 whole entry): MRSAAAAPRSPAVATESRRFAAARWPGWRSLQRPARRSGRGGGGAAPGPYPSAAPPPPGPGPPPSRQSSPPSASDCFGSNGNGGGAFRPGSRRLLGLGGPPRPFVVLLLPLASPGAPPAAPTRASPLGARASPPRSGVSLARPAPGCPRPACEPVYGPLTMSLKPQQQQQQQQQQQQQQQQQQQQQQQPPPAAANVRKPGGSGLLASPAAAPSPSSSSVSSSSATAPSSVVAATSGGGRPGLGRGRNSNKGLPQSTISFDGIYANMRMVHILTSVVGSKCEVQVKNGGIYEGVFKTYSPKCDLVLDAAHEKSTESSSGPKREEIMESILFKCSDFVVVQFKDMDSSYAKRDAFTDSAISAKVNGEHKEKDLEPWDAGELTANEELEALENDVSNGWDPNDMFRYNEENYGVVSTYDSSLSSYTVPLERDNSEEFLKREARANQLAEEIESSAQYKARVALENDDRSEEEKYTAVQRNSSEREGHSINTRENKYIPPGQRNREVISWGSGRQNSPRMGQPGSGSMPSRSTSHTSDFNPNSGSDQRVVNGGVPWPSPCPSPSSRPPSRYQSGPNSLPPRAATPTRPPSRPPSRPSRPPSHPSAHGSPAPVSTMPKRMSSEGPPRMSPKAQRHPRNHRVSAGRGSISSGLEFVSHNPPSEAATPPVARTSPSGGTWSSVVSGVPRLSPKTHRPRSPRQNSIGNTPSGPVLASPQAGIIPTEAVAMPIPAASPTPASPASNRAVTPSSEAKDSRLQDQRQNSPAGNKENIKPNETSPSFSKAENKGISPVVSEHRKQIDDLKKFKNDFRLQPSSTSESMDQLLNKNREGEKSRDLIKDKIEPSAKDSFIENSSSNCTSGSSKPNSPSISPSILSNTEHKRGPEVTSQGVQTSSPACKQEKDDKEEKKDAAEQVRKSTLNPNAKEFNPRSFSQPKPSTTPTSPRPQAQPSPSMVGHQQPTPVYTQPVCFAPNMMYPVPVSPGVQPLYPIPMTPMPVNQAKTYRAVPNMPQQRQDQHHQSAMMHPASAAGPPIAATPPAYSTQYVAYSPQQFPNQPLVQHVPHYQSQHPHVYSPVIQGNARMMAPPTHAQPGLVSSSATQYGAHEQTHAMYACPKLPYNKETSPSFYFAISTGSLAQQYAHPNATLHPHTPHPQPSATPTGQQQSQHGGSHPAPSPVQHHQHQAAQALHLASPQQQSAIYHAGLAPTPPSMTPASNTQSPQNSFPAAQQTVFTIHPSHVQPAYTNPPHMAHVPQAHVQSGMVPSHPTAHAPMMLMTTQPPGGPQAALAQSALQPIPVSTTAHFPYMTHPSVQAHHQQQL
row,Structure (SMILES),Potency
1,O=C(NCc1ccco1)c1cc(NS(=O)(=O)c2cccc([N+](=O)[O-])c2)ccc1O,inactive
2,CCOc1ccccc1N(CC(=O)Nc1ccccc1Br)S(=O)(=O)c1ccccc1,inactive
3,COc1cccc(C2CN(c3ccc(F)cc3F)N=C2c2cccs2)c1OC (stereo unspecified),inactive
4,CCCCN=c1nc(S)n(-c2ccccc2)c(C)c1C(C)=O,39.8 µM (active)
5,CCN1/C(=C/C=C/c2oc3ccc(-c4ccccc4)cc3[n+]2CC)Oc2ccc(-c3ccccc3)cc21,29.9 µM (active)
6,CN(Cc1ccccc1)C(=O)c1ccc(CSc2nc3cccnc3n2Cc2ccccc2F)cc1,20 µM (active)
7,O=C(Cc1ccccc1F)Nc1ccccc1-c1ccccc1,inactive
8,COc1ccccc1C1C=C(c2ccc(Cl)cc2)Nc2nc(N3C(=O)CCC3=O)nn21 (stereo unspecified),inactive
9,Cc1cccc(/C=C(\C(=O)C(=O)O)c2ccc3ccccc3n2)c1,inactive
10,Cc1cccn2c(=O)c3cc(C(=O)NC(C)C)c(=N)n(Cc4ccncc4)c3nc12,inactive
11,CC(=O)Cc1cc(O)c2ccccc2c1OC(=O)c1ccccc1,inactive
12,O=C(CC(=O)N/N=C/c1ccc(C(=O)O)cc1)NCCc1ccccc1,inactive
13,Cc1ccc(-c2cc(C(=O)N3CCN(c4ncccn4)CC3)c3cc(Br)ccc3n2)o1,inactive
14,CN=c1sc2c(n1C)C(=O)c1ccccc1C2=O,39.8 µM (active)
15,CN1CCC(NCCC(c2ccc(F)cc2)c2ccc(Cl)cc2)CC1 (stereo unspecified),25.1 µM (active)
16,CCCCC[C@H](C)N1C[C@H](COCc2ccccc2)Oc2cc(N3CCC[C@H]3CO)ccc2S1(=O)=O,28.2 µM (active)
17,C[C@H](CO)N1C[C@H](C)[C@@H](CN(C)Cc2ccc(Cl)c(Cl)c2)Oc2c(NC(=O)C3CC3)cccc2C1=O,28.2 µM (active)
18,COc1cccc(C(=O)C(C#N)=C(SC)SC)c1,14.1 µM (active)
19,CCN1/C(=C/c2ccc3cc(C)ccc3[n+]2CC)Sc2ccccc21,14.1 µM (active)

row,Structure (SMILES),Potency
1,CC(NC(=O)OC(C)(C)C)C(=O)Oc1cc2oc(=O)cc(-c3ccccc3)c2cc1Cl (stereo unspecified),inactive
2,O=C(COC(=O)/C=C/C(=O)OCC(=O)NC12CC3CC(CC(C3)C1)C2)NC12CC3CC(CC(C3)C1)C2,31.6 µM (active)
3,CCOC(=O)c1c(N)sc(C(=O)Nc2ccccc2)c1C,inactive
4,Cc1cccc(NC(=S)N(CCCN2CCCC2)Cc2cccn2Cc2ccc(Cl)cc2)c1,25.1 µM (active)
5,O=c1c2sccc2nc(SCc2cc(=O)n3cc(Cl)ccc3n2)n1Cc1ccccn1,inactive
6,COc1ccc(-c2cc(-c3cccs3)nc3sc(C#N)c(N)c23)cc1,inactive
7,CCn1c(=N)c(C(=O)NCCCOC)cc2c(=O)n3cccc(C)c3nc21,inactive
8,Cc1ccc(Sc2ccc(NC(=O)CCl)cc2)c(C)c1,39.8 µM (active)
9,COc1ccc(/C=N/Nc2ncnc3sc(C)c(C)c23)cc1,inactive
10,CN1CCN(c2ccc(-c3cc(NC=O)c4ncc(-c5ccc(F)c(Cl)c5)n4c3)cc2)CC1,inactive
11,CSc1nc(N2CCN(c3ccccc3Cl)CC2)c2ccccc2n1,inactive
12,Cc1ccc(Oc2ncnc(N)c2[N+](=O)[O-])cc1,inactive
13,COc1ccc(NS(=O)(=O)c2cc(NC(=O)c3cc(=O)c4ccccc4o3)ccc2OC)cc1,inactive
14,CC(NC(=O)/C(C#N)=C/c1ccc(OCC(=O)O)cc1)c1ccccc1 (stereo unspecified),inactive
15,COc1ccc(-c2cc(=O)oc3cc(OC(=O)C4CCCCC4)c(Cl)cc23)cc1,inactive
16,Cc1ccc(C2=NN=C(c3ccccc3)c3ncccc3N2)cc1,inactive
17,CCc1nnc(NC(=O)c2nc(S(=O)(=O)Cc3ccc(C)cc3)ncc2Cl)s1,31.6 µM (active)
18,O=C(C=Cc1ccccn1)c1ccccc1,35.5 µM (active)
19,CCOC(=O)Cc1csc(NC(=O)c2ccc3ncsc3c2)n1,35.5 µM (active)

row,Structure (SMILES),Potency
1,Cc1ccc(-n2c(=O)c(C#N)cc3c(=O)n4ccccc4nc32)cc1,inactive
2,COc1cccc2sc3cc(NCc4ccc(C)o4)ccc3c(=O)c12,inactive
3,O=C(Nc1ccncc1)c1ccc2ccccc2c1,inactive
4,Cc1ccccc1NC(=O)c1ccc(N(Cc2ccccc2)S(C)(=O)=O)cc1,35.5 µM (active)
5,N#Cc1cc([N+](=O)[O-])c(-n2nnc3ccccc32)c([N+](=O)[O-])c1,22.4 µM (active)
6,Cc1cccc(N2C(=O)/C(=C\Nc3ccccc3)c3ccccc3C2=O)n1,inactive
7,CCNc1cc2oc(=O)c(CN3CCOCC3)c(C)c2cc1C,inactive
8,CC1CN(Cc2cc(=O)oc3cc(O)ccc23)CC(C)O1 (stereo unspecified),inactive
9,Cc1ccc(C2=NN(C(=O)CCl)C(c3cccs3)C2)o1 (stereo unspecified),9.47 µM (active)
10,Cc1nc2nc(C)n(CCN3CCOCC3)c(=O)c2c(-c2cccc([N+](=O)[O-])c2)c1C(=O)CCCCCCCCCCN1CCC(c2ccccc2)(c2ccccc2)CC1,13.4 µM (active)
11,COc1ccc2cc3cc(C(=O)Nc4ccc5c(c4)OCCO5)oc3nc2c1,28.2 µM (active)
12,CCOC(=O)c1c(NC(=O)c2ccccc2Cl)sc2c1CCc1ccccc1-2,inactive
13,CC(=O)c1ccc(Nc2cc(C)nc3c(C)cc(C)cc23)cc1,29.9 µM (active)
14,O=C(Nc1ccccc1N1CCOCC1)c1cc(Br)c(Br)s1,inactive
15,CN(C)CCCN(C(=O)c1cccs1)c1nc2cc3c(cc2s1)OCO3,inactive
16,CSc1ccccc1C(=O)NCc1nc(-c2cccc(NC(=O)c3ccoc3C)c2)oc1C,25.1 µM (active)
17,Cc1cc(Cl)n2c(nc3ccccc32)c1C#N,inactive
18,N=c1n(Cc2ccccc2)c2ccccc2n1CC(O)COc1ccc(Cl)cc1Cl (stereo unspecified),37.7 µM (active)
